Source: PubChem BioAssay
Compounds with a hit are over-represented: about 3% of the library has one in this group of screens.
PAFAH1B3 FP inh – PAFAH1B3 enzyme inhibitors, primary screen, biochemical, fluorescence polarization, human; 340,000 compounds, 0.28% hits; Platelet-activating factor acetylhydrolase IB subunit alpha1 (Homo sapiens), Q15102; recombinant PAFAH1B3, FP-rhodamine probe; AID 492972, 2010; inhibition, % at 3.39 µM;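 active means inhibition above the screen-wide average of all tested compounds plus 3 SD, cut at about 25% in these data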
PAFAH2 inh – PAFAH2 enzyme inhibitors, primary screen, biochemical, fluorescence polarization, human; Platelet-activating factor acetylhydrolase 2, cytoplasmic (Homo sapiens), Q99487; 340,000 compounds, 0.99% hits; recombinant PAFAH2, FP-rhodamine activity probe; inhibition, % at 3.39 µM;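 active means inhibition above the mean over all tested compounds plus 3 SD, cut at about 30% in these data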;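 further: inhibitors block probe labeling of enzyme so polarization drops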
pPAFAH inh – pPAFAH enzyme inhibitors, primary screen, biochemical, fluorescence polarization, human. Platelet-activating factor acetylhydrolase (Homo sapiens), Q13093. AID 463082, 2010. recombinant pPAFAH, FP-rhodamine probe fluorescence polarization. inhibition, % at 3.39 µM. 330,000 compounds, 1.5% hits;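 active means inhibition above the mean inhibition across the screen plus 3 SD, cut at about 25% in these data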;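 further: inhibitors block binding of the rhodamine activity-based probe so polarization drops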
Fh CTSL1 inh – Fasciola hepatica cathepsin L1 inhibitors, primary screen, counter-screen for PFM18AAP inhibitor project, biochemical, QFRET, fluorogenic peptide substrate; AID 1906, 2009; recombinant F. hepatica cathepsin L1, Z-Leu-Arg-MCA fluorescence; inhibition, % at 5.96 µM; 300,000 compounds, 0.49% hits;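 active means inhibition above the mean of all tested compounds plus 3 SD, set per screening campaign, cut at about 17% in these data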
PP5 inh – PP5 phosphatase inhibitors, primary screen, biochemical, fluorescence; purified PP5c, OMFP substrate fluorescence; inhibition, % at 6.7 µM; 320,000 compounds, 0.18% hits; AID 1987, 2009;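 active means inhibition above the campaign's mean inhibition across all tested compounds plus 3 SD, cut at about 9.5% in these data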
Target sequence (P53041 whole entry, looked up): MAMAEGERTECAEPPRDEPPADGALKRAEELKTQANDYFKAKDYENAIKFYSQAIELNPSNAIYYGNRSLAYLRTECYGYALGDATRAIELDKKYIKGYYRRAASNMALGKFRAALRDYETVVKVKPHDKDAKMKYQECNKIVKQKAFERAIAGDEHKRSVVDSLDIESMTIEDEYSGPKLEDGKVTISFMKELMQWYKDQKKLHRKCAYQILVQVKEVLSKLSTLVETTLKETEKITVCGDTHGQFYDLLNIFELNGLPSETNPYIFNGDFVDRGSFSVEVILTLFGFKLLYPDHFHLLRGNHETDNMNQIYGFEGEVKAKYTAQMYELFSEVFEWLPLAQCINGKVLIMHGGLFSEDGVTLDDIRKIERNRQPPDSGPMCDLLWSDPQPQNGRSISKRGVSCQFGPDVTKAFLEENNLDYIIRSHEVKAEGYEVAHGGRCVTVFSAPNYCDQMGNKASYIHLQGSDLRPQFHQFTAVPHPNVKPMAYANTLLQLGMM
PAFAH1B2 FP inh – PAFAH1B2 enzyme inhibitors, primary screen, biochemical, fluorescence polarization, human; Platelet-activating factor acetylhydrolase IB subunit alpha2 (Homo sapiens), P68402; recombinant PAFAH1B2, FP-rhodamine activity probe; inhibition, % at 3.39 µM; 340,000 compounds, 1.2% hits;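 active means inhibition above the mean of all tested compounds plus 3 SD, cut at about 24% in these data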
Numbers stand for hits; n = inactive; x = no result shown.

SMILES	PAFAH1B3 FP inh	PAFAH2 inh	pPAFAH inh	Fh CTSL1 inh	PP5 inh	PAFAH1B2 FP inh
COc1cccc(C(=O)N(Cc2ccco2)Cc2cc3cccc(C)c3[nH]c2=O)c1	n	n	25	n	n	n
Cc1cnc(C(=O)OC(C(=O)c2c[nH]c3ccccc23)c2ccccc2)cn1 (configuration not stated)	n	n	n	n	n	n
CCOC(=O)Cc1nnc(NC(=O)CCc2ccccc2)s1	n	n	n	n	n	n
CC(C)NC(=O)c1ccc(COc2ccc(C(C)(C)C)cc2)o1	n	n	n	n	n	n
Cc1c(Br)c(O)c(Br)c(O)c1/C=N/n1c(-c2ccccc2)n[nH]c1=S	35	n	n	n	n	n
O=C(O)c1ccc(NS(=O)(=O)c2ccc3c(c2)C2C=CCC2C(c2ccccc2F)N3)cc1 (configuration not stated)	42	41	x	x	x	n
O=C(O)c1cc(O)c2c(c1)[C@@H]([C@H]1c3cc(C(=O)O)cc(O)c3C(=O)c3c(O[C@@H]4O[C@H](CO)[C@@H](O)[C@H](O)[C@H]4O)cccc31)c1cccc(O[C@@H]3O[C@H](CO)[C@@H](O)[C@H](O)[C@H]3O)c1C2=O	x	x	95	x	x	x
Cc1cc2nc(-c3cccc(NC(=O)c4ccc(Br)o4)c3C)oc2cc1C	n	n	n	18	n	n
Cc1cc(C)nc(NNS(=O)(=O)c2ccc(Cl)cc2)n1	n	n	n	x	x	26
O=C(NCc1ccccc1CN1CCCC1)c1ccc(Cl)c(S(=O)(=O)N2CCCC2)c1	n	n	x	x	x	n
Oc1c(Br)cc(/C=N/n2c(-c3ccccc3)n[nH]c2=S)cc1Br	n	n	x	x	x	n
O=C1C=CC(=O)c2c(O)c(N3CCN(CCOCCO)CC3)c(Br)c(O)c21	62	59	x	x	x	44
O=C(O)CSc1nc2ccccc2s1	n	n	n	n	n	n
CC1CCN(c2ccccc2NC(=O)c2ccc(F)cc2)CC1	n	n	n	17.8	n	n
CN(Cc1ccc(F)cc1)C(=O)c1cccc(NS(=O)(=O)c2ccccc2)c1	n	n	25.3	n	n	n
O=C(Nc1ccccn1)c1ccc(S(=O)(=O)c2ccc(Cl)cc2)cc1	n	n	n	n	n	24
O=C(CSc1nc2ccccc2s1)CSc1nc2ccccc2s1	n	n	27	n	n	n
O=C(CCl)N1N=C(c2cccs2)CC1c1ccco1 (configuration not stated)	n	n	n	27	n	n
COCc1ccc(C(=O)NC2CCCc3c2cnn3-c2ccc(C)c(C)c2)o1 (configuration not stated)	n	n	n	n	n	n
CCc1nc(SCc2ccccc2C)n[nH]1	n	n	x	x	x	n
Cc1ccc(NC(=O)C2CCN(S(=O)(=O)c3c(C)noc3/C=C/c3ccco3)CC2)nc1	n	n	n	n	n	n
O=C(CSc1ccccn1)N1CCNC1=O	n	n	n	x	x	n
Cc1ccc(S(=O)(=O)NC(C)CCc2ccccc2)cc1 (configuration not stated)	n	n	n	n	n	35.5
CCc1cc(/C(Cc2ccccn2)=N\Nc2ccccc2)c(O)cc1O	n	n	n	n	n	n
CC(=O)c1sc(N/N=C\c2c(O)ccc3ccccc23)nc1C	n	n	34	n	n	n
SMILES	PAFAH1B3 FP inh	PAFAH2 inh	pPAFAH inh	Fh CTSL1 inh	PP5 inh	PAFAH1B2 FP inh
Cc1ccc(C)c(S(=O)(=O)NC(C)CCc2ccccc2)c1 (configuration not stated)	n	n	n	n	n	28.9
COc1ccc(-c2ccc(Nc3ccc(C(=O)N4CCOCC4)cc3)nn2)cc1OC	n	n	n	n	n	n
Cc1ccc2c(c1)[C@H]1[C@H](CO2)[C@H](c2ccccc2)[C@]2(C)C(=O)N(C)CC(=O)N12	n	n	x	x	x	n
O=C(CSc1nnc(CNC(=O)c2cccs2)o1)Nc1cccc(Cl)c1	n	n	n	n	n	n
NC(=O)NC(=O)C(c1ccccc1)N1CCN(S(=O)(=O)Cc2ccccc2)CC1 (configuration not stated)	n	n	n	x	n	n
O=C(CCc1ccccc1)c1c(O)cc(O)cc1O	n	n	n	n	n	42
O=C(CCS(=O)(=O)c1ccc2c(c1)NC(=O)CS2)NCCc1ccc(Cl)cc1	n	n	n	n	n	26
Cc1ccc(S(=O)(=O)N2CCN(C(=O)CSc3ccc(Cl)cc3)CC2)cc1	n	n	n	n	n	n
O=C(CNC(=O)c1ccccc1)OCc1nnc(-c2ccccc2)o1	n	n	n	n	n	n
O=C(CCNC(=O)C1CCN(S(=O)(=O)c2ccc(F)cc2)CC1)Nc1ccccc1	n	n	n	n	n	n
O=C(OCc1nnc(-c2ccccc2)o1)c1cccnc1Cl	n	n	n	n	n	n
Nn1c(SCC(=O)Nc2ccc(OC(F)F)cc2)nnc(Cc2ccccc2)c1=O	n	n	n	n	n	n
CCn1c(SCC(=O)N2CC(C)OC(C)C2)nc2c([nH]c3ccccc32)c1=O (configuration not stated)	n	n	n	n	n	n
CC(=O)c1sc(N/N=C/c2cccc(O)c2)nc1C	n	n	n	n	n	n
CC(C(=O)Nc1ccc2c(c1)OCO2)N1CCC(N2CCCCC2)CC1 (configuration not stated)	n	n	n	x	n	n
Cc1cccc(OC(=O)NCCOC(=O)N(O)c2ccc(Cl)cc2)c1	n	n	n	19	n	n
CCOc1cc(CNC(C)(C)CO)cc(Br)c1OCc1ccc(Cl)cc1Cl	n	n	34	n	n	n
COC(=O)CNC(c1ccccc1)c1cc(C)ccc1NC(=O)CNC(=O)OCc1ccccc1 (configuration not stated)	n	n	30	n	n	n
Nc1c(/C=C2/C=CC(=O)C(O)=C2)c(=O)nc2sc(CC(=O)N3CCOCC3)nn12	n	n	x	x	x	26
O=C(NC1CC1)C1CCN(S(=O)(=O)c2ccc(Cl)c([N+](=O)[O-])c2)CC1	n	n	n	x	n	n
CC(/C=C/c1ccco1)=N\NC(=O)c1cc(Cl)ccc1O	n	n	32	n	n	n
O=C(NNS(=O)(=O)c1ccc(Cl)cc1)c1cc(-c2ccccc2)n[nH]1	n	n	n	n	n	n
